The values below come from PubChem BioAssay (EPA / NIEHS).

Molecules are shown by their SMILES. Results filed as inconclusive are left out. Calls of active or inactive are those of the source. Rule for the calls, unless noted: active = hit-call score of the fitted dose curve at least 0.9, where 1 is the maximum; inactive = score below 0.9.

What is called AC50 is the concentration giving half of the maximal activity seen.

Read-out in assay [1]: Phosphatase and tensin (PTEN), PTEN (gene 5728)
The assay is described as follows: LTEA_HepaRG_PTEN: Life Technologies and Expression Analysis (LTEA) Assay for Phosphatase and tensin (PTEN) using HepaRG (AID 2283523). The following applies: mRNA level, 48 h; actives raise or lower the signal. An outline of the steps:
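Read-out: TaqMan qRT-PCR of PTEN transcript, normalized to three housekeeping genes, fitted in both directions against 0.5% DMSO. Differentiated human HepaRG cultures received chemicals for 48 h, eight-point half-log series topping at 100 uM.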

Read-out in assay [2]: solute carrier (SLC22A1), SLC22A1 (gene 6580)
The assay is described as follows: LTEA_HepaRG_SLC22A1: Life Technologies and Expression Analysis (LTEA) Assay for solute carrier (SLC22A1) using HepaRG (AID 2283524).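 For AC50: differentiated human HepaRG liver cells in serum-free induction medium.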 The following applies: mRNA level, 48 h; actives raise or lower the signal. An outline of the steps:
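Transcript level of SLC22A1 quantified by qRT-PCR (normalized to three housekeeping genes) after 48 h chemical exposure of HepaRG cells, eight concentrations up to 100 µM, half-log steps, 0.5% DMSO vehicle. Gain or loss relative to DMSO fitted bidirectionally.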

Read-out in assay [3]: NAD(P)H dehydrogenase [quinone] 1 (NQO1), NQO1 (gene 1728)
The assay can be described thus: LTEA_HepaRG_NQO1: Life Technologies and Expression Analysis (LTEA) Assay for NAD(P)H dehydrogenase [quinone] 1 (NQO1) using HepaRG (AID 2283526). The conditions noted are these: mRNA level, 48 h; actives raise or lower the signal. An outline of the steps: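 qRT-PCR read-out (Fluidigm TaqMan), normalized to three housekeeping genes, after 48 h chemical exposure of HepaRG cells. Concentrations: eight points, top 100 uM, half-log steps, 0.5% DMSO vehicle. Gain or loss of signal fitted relative to DMSO.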

Read-out in assay [4]: Nuclear factor erythroid 2-related factor 2 (Homo sapiens) (UniProt Q16236)
The assay is described as follows: LTEA_HepaRG_NFE2L2: Life Technologies and Expression Analysis (LTEA) Assay for Nuclear factor erythroid 2-related factor 2 (NFE2L2) Transcription Factor using HepaRG (AID 2283527).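 Note: TaqMan qRT-PCR transcript level normalised to ACTB GAPDH and POLR2A housekeeping genes.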 The following applies: mRNA level, 48 h; actives raise or lower the signal. An outline of the steps:
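NFE2L2 transcript level was read by qRT-PCR (housekeeping ACTB/GAPDH/POLR2A normalisation) after 48 h chemical treatment of HepaRG in serum-free induction medium. Duplicate 8-point half-log curves, top 100 uM, 0.5% DMSO vehicle; up- or down-regulation fitted against vehicle.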

Read-out in assay [5]: succinate dehydrogenase complex iron sulfur subunit B (SDHB), SDHB (gene 6390)
The assay can be described thus: LTEA_HepaRG_SDHB: Life Technologies and Expression Analysis (LTEA) Assay for succinate dehydrogenase complex iron sulfur subunit B (SDHB) using HepaRG (AID 2283528). The following applies: mRNA level, 48 h; actives raise or lower the signal. An outline of the steps:
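Readout is SDHB transcript level by qRT-PCR, normalised to three housekeeping genes and fitted bidirectionally against 0.5% DMSO vehicle. Human HepaRG cells were treated for 48 h at up to 100 uM.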

Read-out in assay [6]: Signal transducer and activator of transcription 3 (Homo sapiens) (UniProt P40763)
The assay can be described thus: LTEA_HepaRG_STAT3: Life Technologies and Expression Analysis (LTEA) Assay for Signal transducer and activator of transcription (STAT3) using HepaRG (AID 2283529). The following applies: mRNA level, 48 h; actives raise or lower the signal. An outline of the steps:
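STAT3 transcript quantified by qRT-PCR against three housekeeping genes (ACTB, GAPDH, POLR2A), fitted both directions relative to DMSO. HepaRG cultures exposed 48 h to eight half-log concentrations, top 100 uM, 0.5% DMSO, serum-free induction medium.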

Read-out in assay [7]: solute carrier (SLCO1B1), SLCO1B1 (gene 10599)
The assay can be described thus: LTEA_HepaRG_SLCO1B1: Life Technologies and Expression Analysis (LTEA) Assay for solute carrier (SLCO1B1) using HepaRG (AID 2283530). The conditions noted are these: mRNA level, 48 h; actives raise or lower the signal. An outline of the steps:
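Human HepaRG cultures treated for 48 h with an eight-concentration half-log series topping at 100 uM; SLCO1B1 measured by qRT-PCR and fitted bidirectionally relative to DMSO.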

Read-out in assay [8]: sulfotransferase 2A1 (SULT2A1), SULT2A1 (gene 6822)
The assay is described as follows: LTEA_HepaRG_SULT2A1: Life Technologies and Expression Analysis (LTEA) Assay for sulfotransferase 2A1 (SULT2A1) using HepaRG (AID 2283531). The conditions noted are these: mRNA level, 48 h; actives raise or lower the signal. An outline of the steps:
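Gene-expression endpoint in a human liver cell line: SULT2A1 mRNA change after 48 h chemical treatment, curves fitted in both directions relative to 0.5% DMSO vehicle. Concentrations spanned eight half-log steps from 100 uM.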

Read-out in assay [9]: Transforming Growth Factor (TGFA), TGFA (gene 7039)
The assay is described as follows: LTEA_HepaRG_TGFA: Life Technologies and Expression Analysis (LTEA) Assay for Transforming Growth Factor (TGFA) using HepaRG (AID 2283532). The following applies: mRNA level, 48 h; actives raise or lower the signal. An outline of the steps:
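TGFA transcript quantified by qRT-PCR (Fluidigm arrays) against three housekeeping genes, after 48 hours chemical treatment of HepaRG cells. Top concentration 100 uM with half-log dilutions, 8 points, duplicates, 0.5% DMSO.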

Read-out in assay [10]: Transforming Growth Factor (TGFB1), TGFB1 (gene 7040)
The assay is described as follows: LTEA_HepaRG_TGFB1: Life Technologies and Expression Analysis (LTEA) Assay for Transforming Growth Factor (TGFB1) Transporter using HepaRG (AID 2283533). The conditions noted are these: mRNA level, 48 h; actives raise or lower the signal. An outline of the steps: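 Eight-point concentration-response (max 100 uM, half-log) in HepaRG under serum-free induction conditions, 48 h. TGFB1 mRNA by qRT-PCR, housekeeping-normalized.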

Read-out in assay [11]: TIMP1, TIMP1 (gene 7076)
The assay is described as follows: LTEA_HepaRG_TIMP1: Life Technologies and Expression Analysis (LTEA) Assay for TIMP1 using HepaRG (AID 2283534).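 Note: TaqMan qRT-PCR signal normalized to ACTB GAPDH and POLR2A housekeeping genes.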 The conditions noted are these: mRNA level, 48 h; actives raise or lower the signal. An outline of the steps: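 TIMP1 induction or repression in HepaRG cells after 48 h chemical exposure (eight concentrations, highest 100 uM), assessed by normalized qRT-PCR with bidirectional fitting to DMSO controls.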

Read-out in assay [12]: Tumor necrosis factor receptor 1 (TNFRSF1A), TNFRSF1A (gene 7132)
The assay can be described thus: LTEA_HepaRG_TNFRSF1A: Life Technologies and Expression Analysis (LTEA) Assay for Tumor necrosis factor receptor 1 (TNFRSF1A) using HepaRG (AID 2283535). The conditions noted are these: mRNA level, 48 h; actives raise or lower the signal. An outline of the steps:
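Assay uses 48 h chemical treatment of differentiated HepaRG monolayers, tested in duplicate at eight concentrations from 100 uM downward in 0.5% DMSO. mRNA is normalized to ACTB, GAPDH and POLR2A, with induction or suppression fitted relative to vehicle.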

Read-out in assay [13]: Thyroid Hormone Responsive (THRSP), THRSP (gene 7069)
The assay can be described thus: LTEA_HepaRG_THRSP: Life Technologies and Expression Analysis (LTEA) Assay for Thyroid Hormone Responsive (THRSP) using HepaRG (AID 2283536). The conditions noted are these: mRNA level, 48 h; actives raise or lower the signal. An outline of the steps: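 THRSP transcript quantified by Fluidigm qRT-PCR against three housekeeping genes after 48 h chemical exposure of HepaRG cells in serum-free induction medium; eight-point half-log series, top 100 uM, 0.5% DMSO vehicle, duplicate wells.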

Read-out in assay [14]: Cellular tumor antigen p53 (Homo sapiens) (UniProt P04637)
The assay is described as follows: LTEA_HepaRG_TP53: Life Technologies and Expression Analysis (LTEA) Assay for Tumor Protein P53 (TP53) using HepaRG (AID 2283537). The conditions noted are these: mRNA level, 48 h; actives raise or lower the signal. An outline of the steps: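 Read-out is TP53 transcript level by microfluidic qRT-PCR, normalised to three housekeeping genes and fitted bidirectionally against DMSO. Human HepaRG cells received compounds for 48 h, highest concentration 100 uM.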

Read-out in assay [15]: UDP glucuronosyltransferase (UGT1A1), UGT1A1 (gene 54658)
The assay can be described thus: LTEA_HepaRG_UGT1A1: Life Technologies and Expression Analysis (LTEA) Assay for UDP glucuronosyltransferase (UGT1A1) using HepaRG (AID 2283538). The conditions noted are these: mRNA level, 48 h; actives raise or lower the signal. An outline of the steps: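 HepaRG, 48 h chemical exposure (top 100 uM, half-log 8-pt, 0.5% DMSO vehicle), duplicate wells; qRT-PCR (TaqMan, Fluidigm array) for UGT1A1 mRNA, housekeeping-normalized; bidirectional curve fit vs DMSO baseline.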

Read-out in assay [16]: UDP glucuronosyltransferase (UGT1A6), UGT1A6 (gene 54578)
The assay is described as follows: LTEA_HepaRG_UGT1A6: Life Technologies and Expression Analysis (LTEA) Assay for UDP glucuronosyltransferase (UGT1A6) using HepaRG (AID 2283539). The conditions noted are these: mRNA level, 48 h; actives raise or lower the signal. An outline of the steps:
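Measures mRNA change in HepaRG hepatic cells exposed 48 h to chemicals (eight-point, maximum 100 uM, 0.5% DMSO vehicle) in serum-free induction medium. Expression normalized to endogenous controls; DMSO served as negative control and baseline.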

Read-out in assay [17]: X-box binding protein 1 (XBP1), XBP1 (gene 7494)
The assay can be described thus: LTEA_HepaRG_XBP1: Life Technologies and Expression Analysis (LTEA) Assay for X-box binding protein 1 (XBP1) using HepaRG (AID 2283540). The conditions noted are these: mRNA level, 48 h; actives raise or lower the signal. An outline of the steps:
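Eight concentrations (half-log, highest 100 uM, 0.5% DMSO) tested in duplicate on HepaRG cells over 48 h in serum-free induction medium; qRT-PCR of XBP1 normalised to ACTB, GAPDH, POLR2A.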

A short description of assay [18]: LTEA_HepaRG_LDH_cytotoxicity: Cytotoxicity Assessment in the Life Technologies and Expression Analysis (LTEA) Assay (AID 2283563; active = hit-call score of the fitted dose curve at least 0.9, where 1 is the maximum;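 for AC50: LDH activity released into spent culture medium as a marker of cell death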). An outline of the steps: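 Spent-medium LDH after 48 h chemical exposure of HepaRG cells in serum-free induction medium; eight concentrations, half-log dilutions from 100 uM, duplicate wells, fitted upward relative to 0.5% DMSO.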
Read-out in assay [19]: Pyruvate Dehydrogenase Kinase 4 (PDK4), PDK4 (gene 5166)
The assay can be described thus: LTEA_HepaRG_PDK4: Life Technologies and Expression Analysis (LTEA) Assay for Pyruvate Dehydrogenase Kinase 4 (PDK4) using HepaRG (AID 2283525). The conditions noted are these: mRNA level, 48 h; actives raise or lower the signal. An outline of the steps:
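Readout is qRT-PCR of PDK4 transcript, normalized to three housekeeping genes, with bidirectional fitting against 0.5% DMSO vehicle. Differentiated HepaRG cells were treated 48 h in serum-free induction medium, duplicate wells, eight-point half-log series topping at 100 uM.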

Assay [20] in a line: ATG_XTT_Cytotoxicity: Cytotoxicity Assessment in the Attagene TRANS-FACTORIAL HepG2 Assay (AID 2283584; active = hit-call score of the fitted dose curve at least 0.9, where 1 is the maximum). An outline of the steps:
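24 h chemical exposure of reporter-transfected HepG2; XTT signal loss vs DMSO indicates cytotoxicity.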

Cellular tumor antigen p53 (Homo sapiens), sequence (P04637 whole entry, looked up): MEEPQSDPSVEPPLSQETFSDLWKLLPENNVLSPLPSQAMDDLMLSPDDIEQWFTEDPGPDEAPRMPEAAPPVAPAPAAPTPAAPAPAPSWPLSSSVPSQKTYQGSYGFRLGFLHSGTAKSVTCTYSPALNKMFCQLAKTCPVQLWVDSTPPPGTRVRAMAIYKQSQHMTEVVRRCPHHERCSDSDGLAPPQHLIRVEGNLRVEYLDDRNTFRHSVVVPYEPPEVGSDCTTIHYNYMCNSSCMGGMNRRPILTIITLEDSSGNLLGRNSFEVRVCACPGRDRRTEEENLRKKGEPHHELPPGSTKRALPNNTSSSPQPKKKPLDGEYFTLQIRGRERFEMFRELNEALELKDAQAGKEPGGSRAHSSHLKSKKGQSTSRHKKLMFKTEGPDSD
Nuclear factor erythroid 2-related factor 2 (Homo sapiens), sequence (Q16236 whole entry, looked up): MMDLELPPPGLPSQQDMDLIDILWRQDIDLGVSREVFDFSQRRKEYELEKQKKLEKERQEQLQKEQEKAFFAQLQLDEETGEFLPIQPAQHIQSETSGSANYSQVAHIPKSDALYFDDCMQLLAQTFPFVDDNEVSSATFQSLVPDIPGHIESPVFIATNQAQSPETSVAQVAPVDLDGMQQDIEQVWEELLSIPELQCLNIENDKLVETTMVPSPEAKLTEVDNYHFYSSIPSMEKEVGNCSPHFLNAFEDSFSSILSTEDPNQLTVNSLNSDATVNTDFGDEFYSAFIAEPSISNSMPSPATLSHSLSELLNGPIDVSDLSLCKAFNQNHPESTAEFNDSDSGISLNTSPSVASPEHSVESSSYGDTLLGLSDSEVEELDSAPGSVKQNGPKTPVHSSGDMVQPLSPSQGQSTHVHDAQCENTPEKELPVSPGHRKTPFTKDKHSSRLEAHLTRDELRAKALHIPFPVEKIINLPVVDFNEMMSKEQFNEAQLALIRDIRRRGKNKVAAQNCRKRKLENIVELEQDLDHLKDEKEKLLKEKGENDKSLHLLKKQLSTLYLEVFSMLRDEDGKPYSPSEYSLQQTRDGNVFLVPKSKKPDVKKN
Signal transducer and activator of transcription 3 (Homo sapiens), sequence (P40763 whole entry, looked up): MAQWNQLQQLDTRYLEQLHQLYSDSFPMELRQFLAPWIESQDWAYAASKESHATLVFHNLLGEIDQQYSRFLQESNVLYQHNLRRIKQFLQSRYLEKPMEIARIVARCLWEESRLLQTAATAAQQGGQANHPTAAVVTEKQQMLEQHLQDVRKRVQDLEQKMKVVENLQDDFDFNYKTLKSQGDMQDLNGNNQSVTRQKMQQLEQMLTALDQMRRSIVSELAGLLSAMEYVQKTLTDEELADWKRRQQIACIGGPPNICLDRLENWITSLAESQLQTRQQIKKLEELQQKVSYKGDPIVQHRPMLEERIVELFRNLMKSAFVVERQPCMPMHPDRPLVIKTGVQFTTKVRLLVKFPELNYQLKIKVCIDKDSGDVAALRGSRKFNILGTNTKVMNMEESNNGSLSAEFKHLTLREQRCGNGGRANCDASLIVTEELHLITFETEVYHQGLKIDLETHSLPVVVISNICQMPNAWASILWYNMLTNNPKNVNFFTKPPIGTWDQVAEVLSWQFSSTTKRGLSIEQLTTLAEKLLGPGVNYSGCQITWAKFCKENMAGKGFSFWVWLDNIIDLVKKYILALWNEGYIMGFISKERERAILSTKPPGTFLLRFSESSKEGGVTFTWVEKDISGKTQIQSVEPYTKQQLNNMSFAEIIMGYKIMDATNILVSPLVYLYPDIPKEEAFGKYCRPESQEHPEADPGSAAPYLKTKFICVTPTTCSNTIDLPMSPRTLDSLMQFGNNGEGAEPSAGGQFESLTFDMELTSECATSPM

With `CCCCC(CC)COC(=O)c1ccc(C(=O)OCC(CC)CCCC)cc1` (stereo not given), the result in [1], in assay [2], in assay [3], in assay [4], in [5] and in assay [6] was inactive. For the same compound, the call in assay [7], in assay [8], in [9], in assay [10], in [11] and in assay [12] was inactive. For the same compound, the call in assay [13], in assay [14], in assay [15], in assay [16], in [17] and in assay [18] was inactive.

On to `CC(C)=CCCC(C)CCO` (stereo not given), for which the call in assay [1], in assay [2], in [19], in assay [4], in assay [5] and in assay [6] was inactive. Besides, the outcome in assay [7], in [8], in assay [9], in assay [10], in assay [11] and in assay [12] was inactive. The compound was classed as inactive in assay [13], in assay [14], in [15], in [16], in assay [17] and in assay [18]. The outcome in [20] was inactive.

For `CCCN(C1CCN(C(=O)C2CCNCC2)CC1)[C@@H]1CCc2ccc(OC)cc2C1`, the compound was called inactive in [1], in assay [19], in assay [4], in assay [5], in assay [9] and in assay [10]. Further, the compound was called inactive in assay [11], in [12], in [14] and in assay [20]. Also, the AC50 is 83 µM (active) in [2]; 0.256 µM (active) in [6]; 79.4 µM (active) in assay [7]; 83.5 µM (active) in assay [8]; 80.1 µM (active) in assay [13]; 69.3 µM (active) in assay [15]. Besides, the AC50 in assay [16] is 81 µM (active); in assay [18], 76.1 µM (active).
